TDP43 rescue – qHTS of TDP-43 Inhibitors | TDP-43 expressing yeast growth rescue, BacTiter-Glo, 24 h | Potency, µM (highest dose often 46.1 µM), most hits filed as activators | 410,000 tested, 1.8% active; note: nearly all actives have a fitted effect of over 50% in size
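Cell-based yeast growth screen: TDP-43 expression induced in galactose, inoculum OD600=0.02 after raffinose pregrowth to mid-log. Read-out BacTiter-Glo luminescence at 24 hr, 30 deg C; inhibition of toxicity seen as signal increase.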
FUS yeast rescue – qHTS for Suppressors of FUS Proteinopathy: Primary screen using FUS-linked yeast assay; S. cerevisiae FUS-expressing, growth rescue, OD600, 24 h; Potency, µM (top dose mostly 76.6 µM), most hits filed as activators; 390,000 tested, 0.24% active; note: nearly all actives have a fitted effect of over 55% in size
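FUS-expressing yeast, raffinose-pregrown, induced in 2% galactose minimal medium at OD 0.005; compounds in a dilution series, 24hr at 30C. Growth restoration read as absorbance at 600 nm. CP55940 positive control, DMSO negative.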
aSyn rescue – qHTS of alpha-syn Inhibitors. 370,000 tested, 0.14% active. AID 652106, 2013. Yeast expressing alpha-synuclein, growth rescue, BacTiter-Glo, 24 h. Potency, µM (top dose mostly 46.1 µM), hits mostly activators; note: nearly all actives have a fitted effect of over 65% in size
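Galactose-induced alpha-syn yeast (OD600=0.02, raffinose-pregrown) + pinned cpd, 24 hr, 30 deg C; growth by BacTiter-Glo luminescence. Growth restoration scores as activation.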
Abeta rescue – qHTS for compounds that reverse cellular toxicity of Amyloid beta (A-beta) peptide in yeast: Primary Screen; yeast expressing A-beta42, growth rescue, OD600, 48 h; response scale: 0% DMSO, 100% iron-clioquinol control; 410,000 tested, 0.063% active; Potency, µM (series often up to 46.1 µM), actives largely listed as activators; note: nearly all actives have a fitted effect of over 55% in size
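Yeast growth medium received pinned compounds, then yeast cells expressing toxic A-beta were added; plates incubated at 30 C for 48 hr. Growth read as absorbance at 600 nm, normalized to DMSO and equimolar FeCl3 plus clioquinol controls.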
Numbers stand for hits. Hits are enriched below; roughly 2.1% of the tested compounds scored in any of these assays. Calls come from the whole dose curve; as a rule, active = well fitted curve in the direction sought with a large enough effect; inconclusive = small, poorly fitted or top-dose-only effect, or another doubt; inactive = no such curve, though single readings can be large; an effect the other way counts as inactive or inconclusive.

Screening CC(=O)Nc1cc(-c2ccc(F)cc2)cn2c(-c3ccc(F)c(Cl)c3)cnc12 returned TDP43 rescue 20µM, FUS yeast rescue inactive, aSyn rescue inactive and Abeta rescue inactive.
For CCCCCCC1CCC(C(=O)NC(C(=O)O)C(C)C)CC1 (stereo not given) the results were TDP43 rescue 20µM, FUS yeast rescue inactive and Abeta rescue inactive.
For CS(=O)(=O)N1CCC[C@]2(CC[C@@H](CCC#N)O2)C1 the results were FUS yeast rescue inactive.
For COc1ccc(N2CCN(c3cnc4ccccc4n3)CC2)cc1 the results were TDP43 rescue inactive, FUS yeast rescue inactive, aSyn rescue inactive and Abeta rescue inactive.
Screening CC(=O)CSc1nnc2c3ccccc3nc(C(C)(C)C)n12 returned TDP43 rescue 14µM, FUS yeast rescue inactive, aSyn rescue inactive and Abeta rescue inactive.
`COc1ccc(OC)c(C(Cc2ccnc3ccccc23)Cc2ccnc3ccccc23)c1` gave aSyn rescue inactive.
`CCOC(=O)c1cc(-c2ccccc2C)n(CC2CC(c3cccc([N+](=O)[O-])c3)=NO2)n1` (stereo not given) gave TDP43 rescue 20µM, FUS yeast rescue inactive, aSyn rescue inactive and Abeta rescue inactive.
Screening O=C(COc1ccccc1C(=O)Nc1ccccc1)Nc1cccc([N+](=O)[O-])c1 returned aSyn rescue inactive.
For Cc1ccc(CNC(=O)c2ccc(N3CCC4(CC3)CC(c3cccc(Br)c3)=NO4)c(NC(=O)c3ccco3)c2)cc1 the results were TDP43 rescue inactive, FUS yeast rescue inconclusive, aSyn rescue inactive and Abeta rescue inactive.
Screening COc1cccc([C@@H]2Nc3ccc(C(=O)O)cc3[C@@H]3C=CC[C@@H]32)c1OC returned TDP43 rescue 17.8µM, FUS yeast rescue inconclusive and Abeta rescue inactive.
Screening NC(=O)c1ccccc1N/C=C/C(=O)c1ccc(F)cc1 returned TDP43 rescue inconclusive, FUS yeast rescue inactive, aSyn rescue inactive and Abeta rescue inactive.
Screening O=C(Nc1ccc(OCc2cc(=O)n3c4c(sc3n2)CCCC4)cc1)c1ccccc1 returned TDP43 rescue inconclusive, FUS yeast rescue inactive and Abeta rescue inactive.
For O=C(C1CCCN(S(=O)(=O)c2ccc(Br)s2)C1)N1CCN(Cc2ccccc2)CC1 (stereo not given) the results were FUS yeast rescue inactive.
For COc1ccc(Cn2ccc3ccc(-c4ccc5ccn(C(=O)c6cccc(OC)c6)c5c4)cc32)cc1 the results were FUS yeast rescue inactive.
Screening CN=c1scc(-c2ccco2)n1/N=C/c1ccc(O)c(O)c1 returned TDP43 rescue 28µM, FUS yeast rescue inactive, aSyn rescue inactive and Abeta rescue inactive.
Screening O=C(Nc1cc(Cl)cc(Cl)c1)c1cc(S(=O)(=O)NC2CCCC2)ccc1F returned TDP43 rescue 20µM, FUS yeast rescue inactive and Abeta rescue inactive.
Screening O=C(NCCCc1nc2ccccc2n1CCCOc1ccccc1)C1CCCCC1 returned aSyn rescue inactive.
Screening CCOc1ccc(OCCC(=O)OCC(=O)Nc2ccc(N3CCOCC3)cc2)cc1 returned TDP43 rescue inactive, FUS yeast rescue inactive, aSyn rescue inactive and Abeta rescue inactive.
`O=C(O/N=C\c1ccc(N2CCOCC2)c([N+](=O)[O-])c1)c1ccccc1Cl` gave TDP43 rescue 14.1µM, aSyn rescue inactive and Abeta rescue inactive.
Screening Cc1ccc(S(=O)(=O)N2CCN(C(=O)COC(=O)c3ccccc3Cl)CC2)c(C)c1 returned TDP43 rescue 25µM, FUS yeast rescue inactive, aSyn rescue inactive and Abeta rescue inactive.
COc1ccc(-c2noc(=O)n2Cc2ccccc2F)cc1 was read as TDP43 rescue 13µM, FUS yeast rescue inactive, aSyn rescue inactive and Abeta rescue inactive.
Screening C=CCNc1nc(-c2cc3ccccc3o2)cs1 returned TDP43 rescue 13µM, aSyn rescue inactive and Abeta rescue inactive.
Cc1ccc(C(=O)N2CCN(c3cccc(C)c3C)CC2)o1 was read as TDP43 rescue 13µM, FUS yeast rescue inactive, aSyn rescue inactive and Abeta rescue inactive.
`COc1ccc(C2CC2/C(C)=N/OC(=O)C2CC2)cc1` (stereo not given) gave TDP43 rescue 14.1µM, FUS yeast rescue inactive, aSyn rescue inactive and Abeta rescue inactive.
Screening CCc1cccc(NC(=O)c2cccc3c2C(=O)N(CC2CCCO2)C3)c1 (stereo not given) returned TDP43 rescue 18µM, FUS yeast rescue inactive, aSyn rescue inactive and Abeta rescue inactive.
`CCN(CC)C(=O)CSCc1cnn(-c2ccccc2)c1-n1cccc1` gave TDP43 rescue 17.8µM, FUS yeast rescue inactive, aSyn rescue inactive and Abeta rescue inactive.
Screening Cc1ccc(-n2c(SCc3c(Cl)cccc3Cl)nnc2-c2ccco2)cc1 returned FUS yeast rescue inactive.
For COCCCN=C1NN=C(c2cc(C)n(Cc3ccccc3Cl)c2C)CS1 the results were TDP43 rescue inactive, FUS yeast rescue inconclusive, aSyn rescue inactive and Abeta rescue inactive.
CCN1CCSc2ccc(C(=O)NCc3ccccc3C)cc21 was read as TDP43 rescue 35µM, FUS yeast rescue inactive, aSyn rescue inactive and Abeta rescue inactive.
`Cc1cc(C(=O)Cn2nc(C(=O)O)c3ccccc3c2=O)c(C)n1-c1ccc(OC(F)F)cc1` gave TDP43 rescue inactive, FUS yeast rescue inconclusive, aSyn rescue inactive and Abeta rescue inactive.
Screening Cc1cccc(Cn2c(COc3ccccc3)nc3ccccc32)c1 returned TDP43 rescue 18µM, FUS yeast rescue inactive, aSyn rescue inconclusive and Abeta rescue inactive.
Screening Cc1ccc2oc(-c3cccc(N)c3)nc2c1 returned TDP43 rescue 13µM, FUS yeast rescue inactive, aSyn rescue inactive and Abeta rescue inactive.
O=C(NC(=S)Nc1ccccc1Cl)C1CC1 was read as TDP43 rescue 10µM, FUS yeast rescue inactive, aSyn rescue inactive and Abeta rescue inactive.
`O=S(=O)(Cc1cc(Cl)nc(-c2ccccc2)n1)c1ccccc1` gave TDP43 rescue inactive, FUS yeast rescue inactive, aSyn rescue inactive and Abeta rescue inactive.
`O=C(COC(=O)Cc1ccc(Cl)cc1Cl)Nc1ccccc1OC(F)F` gave TDP43 rescue 20µM, FUS yeast rescue inactive, aSyn rescue inactive and Abeta rescue inactive.
C=CCOc1c(Br)cc(CNc2ccc(NC(=O)C(C)C)c(OC)c2)cc1OCC was read as TDP43 rescue inactive, FUS yeast rescue 14.1µM, aSyn rescue inactive and Abeta rescue inactive.
Screening O=C(O)c1cc(C(=O)O)cc(N2C(=O)CSC2=S)c1 returned TDP43 rescue inactive, FUS yeast rescue inactive, aSyn rescue inactive and Abeta rescue inactive.
For O=C(Nc1ccc(Br)cc1)OC1CC2CC1[C@H]1CCCCN1[C@H]2Cc1ccccc1 (stereo not given in full) the results were FUS yeast rescue inactive.
Screening CCc1nnc(SCc2cc(C)ccc2C)c2cc3sc(C)cc3n12 returned TDP43 rescue inactive, FUS yeast rescue inactive and Abeta rescue inactive.
Screening CC(C)CC(=O)NC(=S)Nc1ccccc1N1CCCC1 returned TDP43 rescue inactive, FUS yeast rescue inactive, aSyn rescue inactive and Abeta rescue 7.1µM.
Screening Cc1ccc(-c2cc3nc(-c4ccccc4)cc(N4CCC5(CC4)OCCO5)n3n2)cc1 returned TDP43 rescue inconclusive, FUS yeast rescue inactive, aSyn rescue inactive and Abeta rescue inactive.
